# Assay results reported in ChEMBL document CHEMBL3433997, “St. Jude Leishmania screening dataset” (2016).
# What was measured:
# Assay type in all cases: functional
# [1] = molecular target: Solute carrier family 2, facilitated glucose transporter member 1 (Homo sapiens) (UniProt P11166); test: ST_JUDE_LEISH: Cytotoxicity at 2uM final concentration against transgenic Leishmania Mexicana promastigotes LmGLUT1 that are glucose transport deficient and complemented with the human glucose transporter GLUT1. Activity is measured by DNA content using SYBR green in vitro
# Sequence of Solute carrier family 2, facilitated glucose transporter member 1 (Homo sapiens) (P11166 whole entry): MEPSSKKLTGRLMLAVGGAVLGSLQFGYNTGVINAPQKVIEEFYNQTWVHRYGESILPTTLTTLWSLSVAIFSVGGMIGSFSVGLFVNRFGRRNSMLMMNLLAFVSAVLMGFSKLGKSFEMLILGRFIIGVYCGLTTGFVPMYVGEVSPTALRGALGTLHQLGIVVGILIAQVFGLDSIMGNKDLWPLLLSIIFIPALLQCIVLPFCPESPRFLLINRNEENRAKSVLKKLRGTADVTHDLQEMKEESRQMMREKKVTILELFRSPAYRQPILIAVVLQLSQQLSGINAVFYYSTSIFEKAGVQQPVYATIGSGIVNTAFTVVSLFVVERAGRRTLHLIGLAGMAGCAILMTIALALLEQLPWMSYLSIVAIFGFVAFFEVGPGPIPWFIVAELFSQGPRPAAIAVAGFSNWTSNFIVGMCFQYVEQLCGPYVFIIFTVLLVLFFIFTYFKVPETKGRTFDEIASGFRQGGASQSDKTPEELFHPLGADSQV
# [2] = molecular target: Hexose transporter 1 (Plasmodium falciparum) (UniProt O97467); test: ST_JUDE_LEISH: Cytotoxicity at 2uM final concentration against transgenic Leishmania Mexicana promastigotes LmPfHT that are glucose transport deficient and complemented with the Plasmodium falciparum hexose transporter. Activity is measured by DNA content using SYBR green in vitro
# [3] = molecular target: Glucose transporter (Leishmania mexicana) (UniProt O61059); test: ST_JUDE_LEISH: Cytotoxicity at 2uM final concentration against transgenic Leishmania Mexicana promastigotes LmGT2 that are glucose transport deficient and complemented with the L. Mexicana glucose transporter 2. Activity is measured by DNA content using SYBR green in vitro
structure (smiles),measurement,setting,value
O=C(Nc1ccc(SC(F)(F)F)cc1)Nc1ccnc2ccccc12,inhibition,[1],-1.32%
same,inhibition,[2],-0.22%
same,inhibition,[3],-2.28%
CC(=O)CCc1ccc(OCCN(Cc2ccccc2C(F)(F)F)c2ccc(C#N)c(C(F)(F)F)c2)cc1,inhibition,[1],3.66%
same,inhibition,[2],4.24%
same,inhibition,[3],2.73%
NC(=O)c1sc(-n2cnc3ccc(C(=O)NCCN4CCOCC4)cc32)cc1OCc1ccccc1C(F)(F)F,inhibition,[1],0.72%
same,inhibition,[2],-0.6%
same,inhibition,[3],-0.32%
COc1cc(Nc2nccc(N3CCC(NC(=O)Nc4ccc5c(c4)OCO5)C3)n2)cc(OC)c1OC (stereo unspecified),inhibition,[1],11.1%
same,inhibition,[2],6.84%
same,inhibition,[3],8.87%
CCOc1ccc(C(C)NC(=O)c2cc(Cl)ccc2OC)cc1OCC (stereo unspecified),inhibition,[1],-0.81%
same,inhibition,[2],0.16%
same,inhibition,[3],-2.78%
CCn1ncc2c(NC3CCOCC3)c(CNC(=O)c3ccnn3C)c(C)nc21,inhibition,[1],3.11%
same,inhibition,[2],2.89%
same,inhibition,[3],0.31%
CCOC(=O)c1ccc(NC(=O)Nc2cccc(-c3ccc(-c4nc5cc(F)ccc5[nH]4)cc3)c2)cc1,inhibition,[1],2.21%
same,inhibition,[2],2.88%
same,inhibition,[3],0.33%
Cc1nnc(-c2cccc(Nc3ccnc4cc(-c5nccs5)ccc34)c2)o1,inhibition,[1],11.2%
same,inhibition,[2],11.8%
same,inhibition,[3],9.75%
CC(Cc1ccc(NC(=O)c2ccc(CC(C)NCc3ccc(Cl)c(Cl)c3)cc2)cc1)NCCc1cccc(Cl)c1 (stereo unspecified),inhibition,[1],1.59%
same,inhibition,[2],-0.71%
same,inhibition,[3],-0.17%
O=C(O)c1ccc(-c2c[nH]c3ncc(-c4ccc(Cl)cc4)cc23)cc1,inhibition,[1],0.12%
same,inhibition,[2],-0.34%
same,inhibition,[3],-0.05%
COc1ccc(N(C)Cc2cnc3nc(N)nc(N)c3n2)cc1,inhibition,[1],1.5%
same,inhibition,[2],1.84%
same,inhibition,[3],2.61%
Fc1ccc2[nH]c(-c3ccc(-c4ccc(CN5CCN(CCN6CCOCC6)CC5)cc4)cc3)nc2c1,inhibition,[1],5.88%
same,inhibition,[2],4.38%
same,inhibition,[3],1.45%
